Spn MK inh: inhibitors of Streptococcus pneumoniae mevalonate kinase; hit rate 0.48% among 65,000; inhibition, % at 10 µM; purified MK, PK/LDH-coupled NADH absorbance 340 nm;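 active means ranked among the strongest by inhibition in the single 10 µM screen, a fixed top-ranked set picked for dose follow-up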
DPM-DC inhibit: inhibitors of Streptococcus pneumoniae diphosphomevalonate decarboxylase; calls only at 10 µM; purified DPM-DC, PK/LDH coupled NADH fluorescence; hit rate 0.49% among 65,000;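 active means the 320 compounds with the highest percent inhibition in the single-dose primary screen, excluding strongly autofluorescent ones, cut at about 32% in these data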;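 further: kinetic rate of NADH fluorescence loss reporting ADP formed by the decarboxylase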
A340 absorber: absorbance at 340 nm; compound absorbance at 340 nm, fold over control; fold change at 10 µM; 65,000 tested, under 10 active; AID 708;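 active means at 10 µM dose, initial 340 nm absorbance at least 2 fold that of control wells; inactive means change under 2 fold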;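 further: initial absorbance extrapolated from kinetic A340 decline of NADH oxidation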
NADH enzymes: blocks coupling enzymes of NAD/NADH assays | AID 774 | hit rate 0.02% among 65,000 | coupled PK/LDH NADH assays, four targets | IC50, µM (top dose mostly 10 µM), for the others: at the highest dose inhibition;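 active means single-dose screening hits from any of four coupled enzyme assays that gave an IC50 when retested across doses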;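 further: the DPM-DC format reads NADH fluorescence rather than 340 nm absorbance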
PMK inhibit: S. pneumoniae PMK inhibition; purified PMK, PK/LDH-coupled NADH absorbance 340 nm; inhibition, % at 10 µM; hit rate 0.49% among 65,000; AID 539;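 active means top-ranked compounds by inhibition in the single 10 µM screen, taking a fixed number of the strongest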;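 further: 0% = full reaction with DMSO carrier and 100% = background rate without enzyme reaction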
Autofluor 339: intrinsic fluorescence of library compounds, ex339/em460 – biochemical, MLSMR library, data from DPM-DC assay, artefact control, profiling panel; hit rate 5.5% among 65,000; compound autofluorescence, ex339/em460 nm, NADH buffer; stronger effect = higher value; 1 = no-compound wells, NADH background; AID 709; fluorescence fold increase at 10 µM;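 active means at 10 µM, mean starting fluorescence two-fold or more over control wells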;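 further: signal is the first read of a kinetic run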
Numbers without * were called inactive; i = inactive; . = no result given; + = active, no number; ! = repeats disagree. Only some compounds are listed: those with a hit (about 6.8% of all), similar ones and a draw of the others.

SMILES | Spn MK inh | DPM-DC inhibit | A340 absorber | NADH enzymes | PMK inhibit | Autofluor 339
COc1ccc(NC(=O)c2cc3cc(OC)ccc3oc2=N)cc1 | 0 | i | 1 | 0% | 0 | 1.1
C=CCN(C(=O)CSc1nc2[nH]ncc2c(=O)n1-c1ccccc1OC)c1ccccc1 | 0 | i | 1 | 4% | 11 | 1.1
CCCCN(C)C(=O)CCCCn1c(=O)[nH]c2cc(OCC)c(OCC)cc2c1=O | 4 | i | 1 | 4% | 9 | 2.2*
CC1Cn2c(nnc2-c2cc3ccccc3cc2O)S1 (centres undefined) | 4 | i | 1 | 11% | 9 | 2.9*
CN(C)c1cc(NC(=O)CN2CCOCC2)c2ccccc2n1 | 4 | . | 1 | 3% | 0 | 1.8
COCCn1c(C)cc(C(=O)CSc2nnc3scc(-c4ccc(Cl)cc4)n23)c1C | 6 | i | 1.1 | 6% | 11 | 1.1
O=C(Cn1cnc2ccccc21)Nc1cc(C(F)(F)F)ccc1N1CCOCC1 | 0 | i | 1 | 5% | 14 | 1.1
CCOc1ccc(C2N(c3ccc(F)cc3)C(=O)C3CCCN32)cc1OC (centres undefined) | 13 | i | 1 | 6% | 5 | 1.1
CCOC(=O)c1c(C)c(C(=O)NCc2ccc3c(c2)OCO3)c(C)n1C | 1 | i | 0.99 | 5% | 13 | 1.2
CCSc1nc(N2CCOCC2)c2c(c1C#N)CCCC2 | 7 | i | 0.99 | 7% | 4 | 1.1
O=C1Nc2ccccc2C12Nc1ccccc1-c1nc3ccccc3n12 (centres undefined) | 2 | i | 1.1 | 2% | 5 | 1.3
C=CCn1c(=N)c(C(=O)OCC)cc2c(=O)n3cc(C)ccc3nc21 | 5 | . | 1 | 3% | 0 | 2.1*
CCOC(=O)C1CCN(C(=O)c2cn(CCOC)c(=O)c3c2c2ccccc2n3C)CC1 | 4 | . | 1.1 | 7% | 9 | 4.9*
COc1ccc(CCn2c(N)c(S(=O)(=O)c3cccs3)c3nc4ccccc4nc32)cc1OC | 3 | + | 1.1 | 21% | 11 | 1.5
COC(=O)CC1SC(=O)NC1=Nc1ccccc1 (centres undefined) | 7 | + | 1 | 39% | 11 | 1.7
CCOC(=O)C1=C(C)N(C)C(C)=C(C(=O)OCC)C1c1ccncc1 | 8 | i | 1.1 | 3% | 1 | 1.1
CC(=O)Oc1ccc2oc(C)c(C(=O)N3CCOCC3)c2c1 | 0 | i | 1 | 0% | 0 | 1.1
CCn1nnnc1-c1ccc(OC)c(S(=O)(=O)NCCc2ccccc2)c1 | 3 | i | 1.1 | 3% | 7 | 1.1
CCc1ccc2[nH]c(=O)c(CN(Cc3ccccc3OC)Cc3nnnn3Cc3ccco3)cc2c1 | 4 | i | 1 | 2% | 1 | 1.2
COc1ccc(C(C)(C)C)cc1NC(=O)Nc1ccc2c(c1)OCO2 | 0 | i | 0.98 | 2% | 0 | 1.1
c1ccc(-c2noc(-c3cccc4ccccc34)n2)nc1 | 8 | . | 1 | 7% | 6 | 3.3*
Cn1c(C(=O)NCCC2=CCCCC2)cc2c(=O)n3ccccc3nc21 | 5 | . | 1 | 3% | 9 | 3.5*
COC(=O)c1cc2c(=O)n3ccccc3nc2n(Cc2cccnc2)c1=N | 6 | . | 1.1 | 4% | 2 | 3.7*
CS(=O)CSc1nc2c(cc1C#N)CCCC2 (centres undefined) | 5 | i | 0.97 | 5% | 9 | 1.1
COc1ccc(-c2cc(C(F)(F)F)n3nc(C(=O)O)nc3n2)cc1 | 9 | i | 1.1 | 11% | 16 | 2.9*
SMILES | Spn MK inh | DPM-DC inhibit | A340 absorber | NADH enzymes | PMK inhibit | Autofluor 339
CC(NC(=O)c1cccc(N2CCCC2=O)c1)c1ccc2c(c1)OCCO2 (centres undefined) | 0 | + | 1 | 17% | 18 | 1.4
COc1ccc2nc(SCC(=O)N3CCCCCC3)c(C#N)cc2c1 | 12 | i | 1 | 8% | 4 | 1.3
CCOc1ccc(CCNC(=O)C2CCC(=O)N2C2CCCCC2)cc1OCC (centres undefined) | 2 | i | 0.99 | 6% | 16 | 1.1
CCCC1Cc2nc(N3CCCCC3)c(C#N)cc2CO1 (centres undefined) | 9 | . | 1 | 10% | 10 | 3.6*
Cc1cc2oc(=O)c3c(c2cc1OCc1nn[nH]n1)CCCC3 | 2 | . | 1.1 | 4% | 5 | 3.3*
Cc1cc(C)n2nc3nc(N4CCCC4)nc(-c4ccccc4)c3c2n1 | 0 | i | 1.1 | 9% | 16 | 3.2*
Cc1ccccc1-n1c(SCc2cc(=O)n3ccccc3n2)nc2[nH]ncc2c1=O | 3 | i | 1.1 | 4% | 9 | 2.2*
O=S(=O)(Nc1nc2ccccc2nc1Nc1ccc2c(c1)OCCO2)c1cccs1 | 6 | i | 1.1 | 11% | 12 | 1.2
Cc1ccc2cc(C#N)c(N3CCCN(C(=O)C4CCCO4)CC3)nc2c1 (centres undefined) | 0 | i | 1 | 9% | 15 | 2.3*
O=C(O)[C@@H](c1ccccc1)N1Cc2ccccc2C1=O | 72* | i | 1.1 | 27% | 7 | 1.1
CCOc1ccc(-c2nnc(-c3cccs3)o2)cc1OCC | 9 | . | 1.1 | 12% | 14 | 3.7*
CNc1oc(-c2ccc(OCc3ccccc3)cc2)nc1C#N | 12 | i | 1.1 | 9% | 14 | 1.4
COc1ccc(N2CCN(c3cc(C)c4ccc(O)cc4n3)CC2)cc1 | 0 | . | 1.1 | 3% | 5 | 2.1*
CCOC(=O)c1cc2c(=O)n3cc(C)ccc3nc2n(Cc2cccnc2)c1=N | 3 | . | 1 | 2% | 0 | 2.1*
CCCCCn1c2nc3ccccc3nc2c2c(=O)n(CC3CCCO3)c(C)nc21 (centres undefined) | 5 | . | 1 | 4% | 3 | 4*
COCCNc1cc(C)c(C#N)c2nc3ccccc3n12 | 9 | . | 1 | 7% | 5 | 2.3*
CCn1c(SCC(=O)c2ccccc2)nc2c(c1=O)SC(C)C2 (centres undefined) | 40* | i | 1.1 | 17% | 12 | 1.2
Clc1cccc(-c2nnc3sc(-c4ccc5c(c4)OCO5)nn23)c1 | 0 | i | 1.1 | 1% | 3 | 1.2
COc1cccc(-c2cn3nc4c(nc3n2)CCCC4)c1 | 6 | i | 1 | 11% | 11 | 2.6*
O=C(NCc1ccccn1)c1coc(=O)c(Br)c1 | 11 | . | 1.2 | 9% | 7 | 2.4*
CCCCNC(=O)C1CCCN1C(=O)Nc1cccc(OC)c1 (centres undefined) | 3 | i | 1 | 3% | 6 | 1.1
N#C/C(=C(/O)COC(=O)CCc1ccc(S(=O)(=O)N2CCOCC2)cc1)c1nc2ccccc2[nH]1 | 75* | i | 1.1 | 34% | 20 | 1.5
O=S(=O)(c1ccc2nc(-c3ccco3)c(-c3ccco3)nc2c1)N1CCOCC1 | 13 | i | 1 | 10% | 11 | 2.2*
CCOCCCn1c(C)nc2c(c1=O)c1nc3ccccc3nc1n2CCC1=CCCCC1 | 6 | i | 1.1 | 11% | 10 | 3*
CCOc1ccc(-c2cc(C(=O)NCCCN3CCN(CC)CC3)c3ccccc3n2)cc1 | 0 | . | 1.1 | 4% | 8 | 5.2*
COc1ccc(C(=O)N2CCN(c3nc4cc(C)ccc4cc3C#N)CC2)c(OC)c1 | 6 | i | 1 | 2% | 6 | 1.4

Assay outcomes from PubChem.
